Assay outcomes as filed in PubChem.
TDP1 inh = blocks human tyrosyl-DNA phosphodiesterase 1; Potency, µM (top dose mostly 130 µM), for the others: at the highest dose activity change, negative = inhibition, hits mostly inhibitors; recombinant TDP1, AlphaScreen DNA substrate cleavage; Q9NUW8; hit rate 0.28% among 350,000; also: nearly all actives have a fitted effect of over 40% in size
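Recombinant E. coli-expressed Tdp1 (1 nM) preincubated with compound 15 min at RT, then 5'-biotin/3'-phosphotyrosine-FITC DNA substrate (15 nM) added for 5 min. AlphaScreen beads (10 ug/ml) added, 10 min RT; tyrosine-FITC cleavage read as signal loss.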
KAT2A inh = blocks human GCN5L2 histone acetyltransferase | Q92830 | GCN5L2 HAT assay, ThioGlo1 CoA-SH fluorescence | Potency, µM (highest dose often 58.9 µM), without a hit: at the highest dose activity change, negative = inhibition, hits mostly inhibitors | hit rate 0.21% among 390,000
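Titration-based screen in which CoA formation is detected via maleimide probe ThioGlo1 (50uM) turning fluorescent on thiol reaction; substrates H3(1-25) 75uM and acetyl-CoA 70uM, GCN5L2 20nM, 20 min incubation at room temperature.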
DT40 TDP1 CPT = DT40-hTDP1 cell growth loss with CPT | chicken DT40 Tdp1-/-;hTDP1 cells + 20 nM CPT, ATP luminescence, 48 h | Potency, µM (titrated, usually from 46.2 µM), inactives show top-dose activity change, negative = growth inhibition, hits mostly inhibitors | hit rate 12% among 420,000; also: nearly all actives have a fitted effect of over 55% in size
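Chicken DT40 Tdp1-/- cells complemented with human TDP1, 400 cells/well, exposed to compounds plus 20 nM camptothecin for at least 48 h at 37 C; viability read as ATP content by CellTiter-Glo luminescence.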
PLK1 PBD block = inhibitors of human PLK1 polo-box domain binding; P53350; Plk1 PBD binding of FITC phosphopeptide, fluorescence polarization; Potency, µM, inactives show max response, negative = inhibition, usual class: inhibitors; hit rate 2.8% among 360,000; AID 720504; also: series mostly up to about 57 µM; nearly all actives have a fitted effect of over 65% in size
TDP1 cell noCPT = qHTS for Inhibitors of human tyrosyl-DNA phosphodiesterase 1 (TDP1): qHTS in cells in absence of CPT; DT40 Tdp1-/- hTDP1 cells, no CPT, ATP luminescence, 48 h; Potency, µM (highest dose often 46.2 µM), inactives show at the top dose activity change, negative = growth inhibition, usual class: inhibitors; hit rate 15% among 420,000; also: nearly all actives have a fitted effect of over 55% in size
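Stably hTDP1-transfected Tdp1-null chicken DT40 cells were treated with library compounds minus camptothecin and grown for at least 48 hr at 37 °C, after which cellular ATP was quantified by luminescence.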
VDR inhibitor = inhibitors of human vitamin D receptor. VDR-SRC2-3 peptide fluorescence polarization, 2 h. P11473. hit rate 0.93% among 400,000. Potency, µM, for inactives: max response, negative = inhibition, usual class: inhibitors
Target sequence (P11473 whole entry, looked up): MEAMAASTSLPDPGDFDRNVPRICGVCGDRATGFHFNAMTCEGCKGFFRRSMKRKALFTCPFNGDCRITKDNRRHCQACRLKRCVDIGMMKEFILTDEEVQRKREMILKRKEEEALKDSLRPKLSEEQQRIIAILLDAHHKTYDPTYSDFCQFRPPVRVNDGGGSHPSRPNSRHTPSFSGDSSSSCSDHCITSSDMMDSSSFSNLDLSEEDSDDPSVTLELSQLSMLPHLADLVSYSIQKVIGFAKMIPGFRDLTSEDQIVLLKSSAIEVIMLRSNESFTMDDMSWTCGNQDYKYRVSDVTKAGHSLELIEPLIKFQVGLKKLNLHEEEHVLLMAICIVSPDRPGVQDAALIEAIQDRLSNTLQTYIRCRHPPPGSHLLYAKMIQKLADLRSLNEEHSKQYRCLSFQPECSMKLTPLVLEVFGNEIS
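Two reagent solutions held at 4 deg C in the dark were dispensed, compounds pinned at 23 nl, and the mixture incubated 2 h at room temperature. Read-out: fluorescence polarization of VDR–SRC2-3 peptide binding.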
* marks the source's active call; other numbers are inactive results; ? = inconclusive; · = no result given; [ ] = dose if it differs, or a comment. Most compounds without a hit are left out; they make up all but 18% or so of the library. Calls follow the shape of the dose curve; as a rule, active = well fitted curve in the direction sought with a large enough effect; inconclusive = small, poorly fitted or top-dose-only effect, or another doubt; inactive = no such curve, though single readings can be large; an effect the other way counts as inactive or inconclusive. % is scaled to controls: 0 for no effect and ±100 for the full control effect; potency is read from the fitted curve at half-maximal effect.

SMILES	TDP1 inh	KAT2A inh	DT40 TDP1 CPT	PLK1 PBD block	TDP1 cell noCPT	VDR inhibitor
COc1cccc(CNC(=O)C2CCCN(c3nn4c(=O)cc(C)nc4s3)C2)c1 (stereo unspecified)	-2.2%	-0.9%	2.9%	-7.2%	-4.5%	-13.2%
CCOC(=O)c1c(NC(=O)CSc2nnc(-c3ccccc3)o2)sc(C(C)=O)c1C	2.3%	7.2%	16.4µM*	15.1%	23.1µM*	38.5%
COc1ccc(Cl)cc1NC(=O)NCCc1c(C)nn(C)c1C	-1.2%	24.2%	?	·	16.4µM*	4.1%
COc1cccc(NC(=S)NCCC(c2ccccc2)c2ccccc2)c1	5.9%	-20.3%	20.6µM*	-5.4%	13µM*	-9.4%
CC(C)COc1cccc(C(=O)Nc2cc(S(=O)(=O)N3CCOCC3)ccc2N2CCCC2)c1	·	·	?	-1.5%	20.6µM*	-11.8%
CSc1nc2cc(S(=O)(=O)N3CCCCC3)ccc2s1	1.4%	0.8%	?	-6.4%	23.1µM*	9.9%
CSc1ccc(NC(=O)Nc2cccn(Cc3ccccc3F)c2=O)cc1	2.8%	-1.5%	?	4.4%	25.9µM*	-12.6%
COc1cccc(/C=C/C(=O)OCC(=O)Nc2ccc(Cl)cn2)c1	3.0%	-6.8%	·	·	·	·
COc1cc(-c2nc3ccc(C)cn3c2Nc2ccc3c(c2)OCCO3)ccc1O	10.5%	-14.7%	?	-3.1%	?	-6.5%
O=c1cc(Nc2ccc3c(c2)OCCO3)[nH]c(=O)n1C1CCCCC1	0.0%	0.1%	14.6µM*	-0.1%	16.4µM*	-6.5%
c1ccc2nc(N3CCCC3)c(N3CCCCC3)nc2c1	·	·	-18.0%	4.6%	?	6.7%
O=[N+]([O-])c1ccc(Cl)c2c1C1C=CCC1C(c1ccccn1)N2 (stereo unspecified)	2.5%	-10.0%	18.4µM*	-23.0%	?	?
COc1ccc(OCc2cc(C(=O)N3C[C@H]4CC[C@H]3C4)no2)c(Cl)c1	0.1%	-6.4%	-3.4%	-10.1%	-26.1%	6.4%
O=C(Nc1ccc2[nH]c(=O)[nH]c2c1)c1ccc([N+](=O)[O-])o1	-18.8%	-6.4%	?	-8.2%	-19.1%	-5.8%
CCOc1cccc2sc(N3CCN(C(=O)C(C)(C)C)CC3)nc12	-2.6%	-8.8%	?	·	20.6µM*	11.1%
O=C(NCCc1cccs1)c1ccc(CS(=O)Cc2ccc(Cl)cc2)o1 (stereo unspecified)	2.2%	-2.7%	?	1.5%	-0.1%	20.3%
O=C(CNC(=O)c1ccccc1)OCC(=O)c1ccc2ccccc2c1	2.0%	·	-11.7%	·	-4.0%	-10.3%
Cc1ccc(NC(=S)NNc2ncc(C(F)(F)F)cc2Cl)c(C)c1	10.1%	18.3%	?	-16.2%	?	?
CCOc1cc(CNc2ccc3c(c2)OCCO3)cc(Br)c1OC	10.4%	0.2%	0.517µM*	-2.1%	1.16µM*	31.9%
c1ccc2oc(-c3nn4c(Cn5cnc6ccccc65)nnc4s3)cc2c1	·	·	?	?	?	-18.0%
CC1(C)CC(=O)C=C(c2ccc(CO)cc2)C1=O	·	·	0.9%	-4.8%	-15.2%	·
O=C(NCCOc1ccccc1Cl)c1cccc2c1C(=O)c1ccc(Cl)cc1S2(=O)=O	0.4%	-4.9%	23.1µM*	-13.6%	16.4µM*	-13.1%
COc1cccc(/C=C/C(=O)c2ccc3c(c2)OCO3)c1OC	0.9%	-3.0%	?	-5.3%	18.4µM*	-19.0%
COc1cccc(-n2c(-c3ccccc3F)nc3c(cnn3-c3ccc(C)cc3)c2=O)c1	-7.0%	-10.6%	16.4µM*	·	11.6µM*	-12.7%
O=c1c2cc(N3CCOCC3)ccc2[nH]c(=S)n1CCCN1CCCCC1	-2.3%	-19.2%	6.4%	1.0%	3.0%	-8.4%
SMILES	TDP1 inh	KAT2A inh	DT40 TDP1 CPT	PLK1 PBD block	TDP1 cell noCPT	VDR inhibitor
COc1cccc(NC(=O)CN(C)C(=O)c2cc(-c3ccc(C)o3)nc3ccccc23)c1	3.0%	?	?	-18.9%	20.6µM*	-8.8%
COC(=O)CNC(=O)C(=O)OC	3.6%	-5.4%	4.8%[4.12 µM]	·	-2.4%[4.12 µM]	-0.3%
O=C(Cc1ccsc1)Nc1ccccc1F	10.4%	-1.0%	12.0%	26.7µM*	-19.7%	?
CCn1cc(S(=O)(=O)c2cccc(Cl)c2)c(=O)c2cc(F)c(N3CCN(c4ccccc4)CC3)cc21	-3.7%	-9.6%	-5.3%	·	-17.9%	10.5%
COc1cc2c(NC3CCN(C)CC3)nc(N3CCCN(C)CC3)nc2cc1OCc1ccccc1	·	·	2.82µM*	·	2.82µM*	·
CCc1ccccc1NC(=O)c1ccc2c(c1)c(C)c(C)n2Cc1ccccc1	7.9%	-4.5%	?	·	?	8.0%
CCN(C(=O)c1ccco1)c1nc(CC(=O)Nc2ccc(Cl)cc2)cs1	4.1%	-1.4%	?	-5.5%	16.4µM*	12.1%
COc1ccc(NC(=O)/C(C#N)=C/c2ccc(-c3ccccc3C(=O)O)o2)cc1	·	-15.0%	6.5%	2.3%	-1.9%	9.6%
CCS(=O)(=O)N1CCN(CC(=O)NC2CCCCC2)CC1	2.6%	-6.5%	?	21.2µM*	?	-3.4%
O=C(/C=C/c1ccccc1Cl)OCC(=O)N1CCCC1	-5.0%	-1.6%	-4.6%	-1.3%	-9.0%	-0.4%
CC(C)(C)CC(=O)Nc1cccc2c1CCCC2	0.0%	-1.4%	-4.0%	-5.9%	-13.0%	2.1%
Cc1ccc(SC[C@H](c2ccccc2)N2CCN(CCc3ccccc3)CCC2=O)cc1	7.1%	-5.1%	?	-3.8%	20.6µM*	-9.5%
CC1CCCCC12NC(=O)N(CC(=O)c1ccc(Cl)s1)C2=O (stereo unspecified)	2.3%	-3.6%	?	-1.9%	-3.4%	6.6%
O=S1(=O)N=C(Oc2ccccc2Cl)c2ccccc21	-0.1%	·	·	·	·	·
CC(C)(C)c1ccc(NC(=O)COc2ccc(-n3ccnc3)cc2)cc1	4.5%	-7.8%	14.6µM*	0.8%	16.4µM*	13.7%
O=c1c(Cc2ccccc2)c(O)nc2n1CCS2	2.0%	-5.3%	-10.5%	-3.8%	0.2%	-8.4%
CN(Cc1ccc(OC(F)F)cc1)C(=O)/C=C/c1ccc(S(=O)(=O)N2CCOCC2)cc1	0.4%	-5.7%	18.4µM*	1.9%	?	7.8%
Cn1cnc(S(=O)(=O)N2CCCCC2c2cc(C(=O)Nc3ccccc3Cl)no2)c1 (stereo unspecified)	·	·	-18.1%	-6.6%	-16.5%	·
COc1cc(=O)n2c(c1C(=O)N(C)Cc1nonc1C)CCN(Cc1ccsc1)CC2	·	·	7.1%[9.04 µM]	·	-9.4%	·
COc1ccc(S(=O)(=O)N2CCOCC2)cc1NC(=O)COC(=O)c1oc2ccccc2c1C	0.2%	1.0%	-10.1%	-5.5%	?	-22.8%
O=P(c1ccccc1)(c1ccccc1)C(O)c1cccs1 (stereo unspecified)	·	·	-12.8%	3.7%	?	·
